Screens as filed in PubChem BioAssay.
In the library only some 10% were active in any assay of this set; here they are far more common.
SW480 rerep – inducers of DNA re-replication in SW480 colon cancer cells; SW480 DNA re-replication, Hoechst DNA content imaging, 48 h; Potency, µM (top dose mostly 46.1 µM), inactives show top-dose re-replication activation, hits mostly activators; 340,000 tested, 1.8% active; AID 624297; further: % of control where 0% means no effect; nearly all actives have a fitted effect of over 55% in size
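First, 250 cells per well were seeded. Next, compound or vehicle (23 nL) was pinned in, plates sat 48 hr at 37 C. Finally Hoechst was added for 40 min before fluorescence scanning.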
RORg inh – ROR gamma (mouse) transcription inhibition; P51450; Drosophila S2 Gal4-RORgamma UAS-luciferase reporter, 20 h; Potency, µM (highest dose often 53.6 µM), for inactives: top-dose activity change, negative = inhibition, usual class: inhibitors; 310,000 tested, 5.4% active; AID 2551; further: on the % scale 0 is the no-effect control and ±100 the full control effect; nearly all actives have a fitted effect of over 60% in size
Target sequence (P51450 whole entry, looked up, the tested form may be a part): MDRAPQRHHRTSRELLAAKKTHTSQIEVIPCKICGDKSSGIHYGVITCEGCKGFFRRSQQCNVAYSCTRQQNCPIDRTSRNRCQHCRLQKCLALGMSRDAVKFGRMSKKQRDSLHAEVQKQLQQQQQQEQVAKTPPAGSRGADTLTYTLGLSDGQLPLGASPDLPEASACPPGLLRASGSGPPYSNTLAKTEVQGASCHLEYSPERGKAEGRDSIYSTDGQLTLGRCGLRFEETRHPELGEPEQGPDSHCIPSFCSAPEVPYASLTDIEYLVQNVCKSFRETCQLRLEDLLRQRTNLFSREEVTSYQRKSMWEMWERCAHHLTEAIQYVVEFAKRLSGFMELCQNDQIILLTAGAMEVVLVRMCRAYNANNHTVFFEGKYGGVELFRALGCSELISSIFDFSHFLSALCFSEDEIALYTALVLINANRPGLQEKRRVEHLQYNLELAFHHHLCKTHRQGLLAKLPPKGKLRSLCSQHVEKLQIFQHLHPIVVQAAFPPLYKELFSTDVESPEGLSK
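Drosophila Schneider cells stably carrying a metallothionein-driven Gal4 DBD–ROR gamma fusion and a UAS-Photinus luciferase reporter were exposed to compound for 1 hr, then induced with copper sulfate (700 uM final) for 20 hr at ambient temperature before luminescence reading.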
MCF10A rereplic – induces DNA re-replication in MCF 10a normal breast cells; MCF 10A DNA re-replication, Hoechst nuclear intensity, 48 h; Potency, µM (series often up to 46.1 µM), without a hit: at the top dose activity, positive = re-replication, actives largely listed as activators; 350,000 tested, 2.9% active; AID 624296; further: % of control where 0% means no effect; nearly all actives have a fitted effect of over 50% in size
ELG1 repair inh – ELG1-dependent DNA repair inhibition. HEK293T ELG1-luciferase reporter, luminescence, 16 h; DNA damage induced by 5-fluorouridine. 330,000 tested, 2.3% active. Potency, µM (doses to about 46.1 µM), inactives show top-dose activity change, negative = inhibition, usual class: inhibitors; further: on the % scale 0 is the no-effect control and ±100 the full control effect; nearly all actives have a fitted effect of over 55% in size
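5-Fluorouridine DNA damage + compound/DMSO, 2,000 cells/well, 16 h, 37 °C/5% CO2. ONE-Glo, 30 min RT, luminescence. Readout = decrease in reporter signal.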
Gal4-VP16 FLuc – counter-screen for ROR gamma inhibitors: Gal4-VP16 reporter; Drosophila S2 Gal4-VP16 UAS-luciferase, luminescence, 20 h; Potency, µM (doses to about 53.6 µM), inactives show top-dose activity, negative = inhibition, hits mostly inhibitors; 310,000 tested, 3.5% active; AID 2546;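 further: Gal4-VP16 expression switched on by copper sulfate through the metallothionein promoter; on the % scale 0 is the no-effect control and ±100 the full control effect; nearly all actives have a fitted effect of over 50% in size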
Starred values were filed as active, the others as inactive; ! = not confirmed by another sample; [ ] = dose if it differs, or a comment. The call rests on the fitted dose curve; in most records, active means well fitted curve in the direction sought with a large enough effect; inconclusive means small, poorly fitted or top-dose-only effect, or another doubt; inactive means no such curve, though single readings can be large; an effect the other way counts as inactive or inconclusive. Potency means the concentration at half of the fitted maximal effect.

How did Cc1ccc(C)c(-c2cc(C(=O)NNC(=S)NCC(C)C)c3ccccc3n2)c1 do in these assays?
SW480 rerep: -4.2%; RORg inh: 1.12µM*; MCF10A rereplic: inconclusive; ELG1 repair inh: -20.0%; Gal4-VP16 FLuc: inconclusive

What do the screens show for `CC(C)(C)OC(=O)C[C@H]1C/C=C\C[C@@H](CC(=O)N(CCO)Cc2ccccc2)C(=O)N[C@H](Cc2c[nH]c3ccccc23)COC1=O`?
SW480 rerep: 4.7%; MCF10A rereplic: inconclusive; ELG1 repair inh: 20.6µM*

What do the screens show for `COc1ccc(-c2c(C#N)c(SCC(=O)Nc3ccccc3)nc3c2CCCC3)cc1`?
SW480 rerep: -8.3%; MCF10A rereplic: -4.8%[9.22 µM]

What do the screens show for `CCCCC(CC)CN=C(N)NC(N)=NCCCCCCN=C(N)NC(N)=NCC(CC)CCCC` (configuration not stated)?
SW480 rerep: inconclusive; RORg inh: inconclusive; MCF10A rereplic: 11.9µM*; ELG1 repair inh: inconclusive; Gal4-VP16 FLuc: 0.4%

How did COc1ccc(OCC(=O)Nc2ccc(NC(=O)c3cccs3)c(OC)c2)cc1 do in these assays?
SW480 rerep: -1.5%; RORg inh: -1.8%; MCF10A rereplic: -1.4%; ELG1 repair inh: inconclusive; Gal4-VP16 FLuc: -17.3%

How did CN1CCN(S(=O)(=O)c2ccc(NC(=O)c3ccc(Br)o3)cc2)CC1 do in these assays?
SW480 rerep: -5.1%; RORg inh: -19.7%; MCF10A rereplic: 16.6%; ELG1 repair inh: 11.7%; Gal4-VP16 FLuc: 13.6%

Results for Cc1cc(C2=NNC(=NC3CC3)SC2)c(C)n1-c1ccccc1F ?
SW480 rerep: inconclusive; RORg inh: 1.12µM*; MCF10A rereplic: 18.4µM*; ELG1 repair inh: inconclusive; Gal4-VP16 FLuc: 0.708µM*

Results for O=C(Nc1nc2ccccc2n1CCN1CCOCC1)c1cn(-c2ccccc2)nc1-c1ccccc1 ?
SW480 rerep: inconclusive; RORg inh: 0.631µM*; MCF10A rereplic: inconclusive; ELG1 repair inh: 18.4µM*; Gal4-VP16 FLuc: 1.12µM*

How did Cc1ccc(N(CCC(=O)O)S(=O)(=O)c2ccccc2)cc1 do in these assays?
SW480 rerep: -1.7%; RORg inh: -8.9%; MCF10A rereplic: 2.7%; ELG1 repair inh: 5.6%; Gal4-VP16 FLuc: -2.3%

What do the screens show for `C[C@H]1[C@H](C)CC[C@]2(C(=O)O)CC[C@]3(C)C(=CC[C@@H]4[C@@]5(C)C[C@@H](O)[C@H](O)C(C)(C)[C@@H]5CC[C@]43C)[C@H]12`?
SW480 rerep: -4.8%; RORg inh: 10µM*; MCF10A rereplic: inconclusive; ELG1 repair inh: inconclusive; Gal4-VP16 FLuc: inconclusive

Results for Cc1ccc(NC(=O)Nc2ncnc3nc[nH]c23)cc1 ?
SW480 rerep: 13.0%; RORg inh: 3.5%; MCF10A rereplic: 4.4%; ELG1 repair inh: inconclusive; Gal4-VP16 FLuc: -1.2%

How did NCCC[C@@H](CC(=O)N[C@@H]1CCCC[C@H]1C(=O)N[C@H](CC(=O)N[C@@H](CCC(=O)O)CC(=O)O)Cc1ccccc1)NC(=O)C[C@H](Cc1c[nH]c2ccccc12)NC(=O)[C@@H]1CNCC[C@H]1N do in these assays?
RORg inh: -5.6%; Gal4-VP16 FLuc: -4.0%

Results for O=C(CCc1ccccc1)NC(=S)Nc1ccc(S(=O)(=O)N2CCOCC2)cc1 ?
SW480 rerep: 64.4%; RORg inh: 22.4µM*; MCF10A rereplic: inconclusive; ELG1 repair inh: inconclusive; Gal4-VP16 FLuc: -20.1%

How did COc1ccc(C(=O)NCCSc2ccccn2)cc1 do in these assays?
SW480 rerep: -13.9%; RORg inh: 12.6µM*; MCF10A rereplic: 2.4%; ELG1 repair inh: inconclusive; Gal4-VP16 FLuc: inconclusive

Results for CCCCNC(=S)NNC(=O)C12CC3CC(CC(C3)C1)C2 ?
SW480 rerep: -1.3%; RORg inh: 14.1µM*; MCF10A rereplic: 14.6%; ELG1 repair inh: 12.2%; Gal4-VP16 FLuc: inconclusive

Results for COc1ccc2[nH]c3c(NCCC4=CCCCC4)ncnc3c2c1 ?
SW480 rerep: inconclusive; RORg inh: inconclusive; MCF10A rereplic: 20.6µM*; ELG1 repair inh: inconclusive; Gal4-VP16 FLuc: 7.08µM*

How did Cc1ccc2nc(NCCC(=O)O)nc(-c3ccccc3)c2c1 do in these assays?
SW480 rerep: 0.0%; RORg inh: -11.1%; MCF10A rereplic: 1.0%; ELG1 repair inh: -5.6%; Gal4-VP16 FLuc: 0.1%

What do the screens show for `CCOc1ccc(N(CC(=O)Nc2ccc(C)c(C)c2)S(C)(=O)=O)cc1`?
SW480 rerep: 2.4%; RORg inh: -10.9%; MCF10A rereplic: inconclusive; ELG1 repair inh: inconclusive; Gal4-VP16 FLuc: -2.6%

How did C#CC(CC)(CC)NC(=O)Nc1ccccc1C(=O)OC do in these assays?
SW480 rerep: 4.9%; RORg inh: 4.9%; MCF10A rereplic: 8.4%; ELG1 repair inh: -1.1%; Gal4-VP16 FLuc: -9.5%

How did CNCCCC12CCC(c3ccccc31)c1ccccc12 do in these assays?
SW480 rerep: inconclusive; RORg inh: 10µM*!; MCF10A rereplic: inconclusive; ELG1 repair inh: -29.8%; Gal4-VP16 FLuc: inconclusive

Results for Cc1ccc(C)c(C(=O)CN2C(=O)NC3(CCc4ccccc43)C2=O)c1 (configuration not stated) ?
SW480 rerep: -9.8%; MCF10A rereplic: 12.8%; ELG1 repair inh: -13.1%

How did O=C1S/C(=C\c2ccc(O)c([N+](=O)[O-])c2)C(=O)N1c1ccccc1Cl do in these assays?
SW480 rerep: -69.5%; RORg inh: -44.2%; MCF10A rereplic: 1.64µM*; ELG1 repair inh: inconclusive; Gal4-VP16 FLuc: -18.1%

Results for N/C(=N\c1nc2ccccc2o1)NC(=O)c1ccc(Cl)cc1 ?
SW480 rerep: -3.7%; RORg inh: 10µM*; MCF10A rereplic: inconclusive; ELG1 repair inh: inconclusive; Gal4-VP16 FLuc: inconclusive

What do the screens show for `CC(=O)Nc1ccc(C2NC(=S)N(c3ccccc3C(F)(F)F)C(C)=C2C(=O)N2CCOCC2)cc1` (configuration not stated)?
SW480 rerep: inconclusive; RORg inh: 4.1%; MCF10A rereplic: 6.5%; ELG1 repair inh: -11.3%; Gal4-VP16 FLuc: -16.3%

What do the screens show for `Cc1ccc(/C=C2\SC(=S)N(CCCC(=O)NC3CCCC3)C2=O)cc1`?
SW480 rerep: -5.5%; RORg inh: 1.58µM*; MCF10A rereplic: -1.9%; ELG1 repair inh: inconclusive; Gal4-VP16 FLuc: inconclusive

Results for CS(=O)(=O)N(Cc1ccc(C(=O)NCCSc2ccccn2)cc1)c1ccccc1 ?
SW480 rerep: 2.2%; RORg inh: 9.8%; MCF10A rereplic: 10.1%; ELG1 repair inh: -35.0%; Gal4-VP16 FLuc: -10.8%

How did Cc1cccc(N2CCN(C(=S)c3ccc4c(c3)OCO4)CC2)c1 do in these assays?
SW480 rerep: 6.51µM*; MCF10A rereplic: 1.3µM*

Results for Cc1ccccc1-c1nnc(-c2ccc(Br)cc2)o1 ?
SW480 rerep: -6.5%; RORg inh: -45.0%; MCF10A rereplic: inconclusive; ELG1 repair inh: inconclusive; Gal4-VP16 FLuc: 2.82µM*
